Hits are enriched below; roughly 3.1% of the tested compounds scored in any of these assays.
PLK1 PBD block – qHTS for Inhibitors of PLK1-PDB (polo-like kinase 1 - polo-box domain): Primary Screen; Serine/threonine-protein kinase PLK1 (Homo sapiens), P53350; Plk1 PBD binding of FITC phosphopeptide, fluorescence polarization; Potency, µM, usual class: inhibitors; hit rate 2.8% among 360,000; AID 720504, 2013; also: series mostly up to about 57 µM; nearly all actives have a fitted effect of over 65% in size
Target sequence (P53350 whole entry, looked up, the tested form may be a part): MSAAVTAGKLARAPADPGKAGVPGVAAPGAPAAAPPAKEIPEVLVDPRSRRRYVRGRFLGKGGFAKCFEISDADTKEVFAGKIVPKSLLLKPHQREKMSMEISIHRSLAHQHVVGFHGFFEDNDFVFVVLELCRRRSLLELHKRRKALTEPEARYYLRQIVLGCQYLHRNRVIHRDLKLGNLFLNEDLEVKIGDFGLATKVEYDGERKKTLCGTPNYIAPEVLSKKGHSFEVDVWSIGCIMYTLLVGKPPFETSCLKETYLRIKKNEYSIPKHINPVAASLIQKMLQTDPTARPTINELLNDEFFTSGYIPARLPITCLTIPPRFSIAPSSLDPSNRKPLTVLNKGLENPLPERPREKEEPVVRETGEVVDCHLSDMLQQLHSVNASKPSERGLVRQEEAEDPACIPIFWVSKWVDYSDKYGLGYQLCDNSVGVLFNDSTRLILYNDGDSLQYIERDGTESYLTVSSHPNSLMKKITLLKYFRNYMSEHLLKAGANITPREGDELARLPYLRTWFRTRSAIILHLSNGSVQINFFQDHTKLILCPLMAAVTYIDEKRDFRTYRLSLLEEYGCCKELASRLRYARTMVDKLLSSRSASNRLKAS
Tb PFK inh-1 – qHTS Assay to Find Inhibitors of T. brucei phosphofructokinase. T. brucei PFK, ADP-Glo luminescence. hit rate 0.17% among 330,000. AID 485367, 2010. ATP-dependent 6-phosphofructokinase (Trypanosoma brucei brucei), O15648. Potency, µM (doses to about 57.5 µM), usual class: inhibitors; also: nearly all actives have a fitted effect of over 60% in size
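PFK 1.25 nM, F6P 0.5 mM, ATP 0.1 mM, 0.1 M TEA pH 8.0, 5 mM MgCl2, 0.01% Tween20, 0.1% BSA; 45 min RT. ADP-Glo readout. qHTS titration up to 57 uM; curves fitted, compounds curve-classed.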
Pin1 inh – qHTS Assay to Find Inhibitors of Pin1; Pin1 FP peptide displacement, HiFluor488, 10 min; Peptidyl-prolyl cis-trans isomerase NIMA-interacting 1 (Homo sapiens), Q13526; Potency, µM (highest dose often 115 µM), hits mostly inhibitors; hit rate 0.009% among 390,000; active = well fitted inhibition curve with a large enough effect in the polarisation, with a control signal flat, not every such curve was filed as active; inconclusive = small, poorly fitted or top-dose-only effect, or effect the other way, or a change in a side signal; inactive = no such curve, though single readings can be large or run the other way; the % refers to the polarisation
Target sequence (Q13526 whole entry, looked up): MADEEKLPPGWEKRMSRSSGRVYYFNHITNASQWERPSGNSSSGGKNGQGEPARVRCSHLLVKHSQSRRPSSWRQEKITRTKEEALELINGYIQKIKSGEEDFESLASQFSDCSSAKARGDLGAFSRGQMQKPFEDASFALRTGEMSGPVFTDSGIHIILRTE
TDP1 block – qHTS Assay for Inhibitors of Tyrosyl-DNA Phosphodiesterase (TDP1); AID 485290, 2010; recombinant TDP1, AlphaScreen DNA substrate cleavage; hit rate 0.28% among 350,000; Potency, µM (series often up to 130 µM), hits mostly inhibitors; also: nearly all actives have a fitted effect of over 40% in size
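Steps: enzyme plus compound, 15 min RT; add biotin/phosphotyrosine-FITC oligonucleotide (15 nM final), react 5 min; add donor/acceptor beads (10 ug/ml final), 10 min; read AlphaScreen. Tdp1 at 1 nM final.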
S-ASM inh – Inhibitors of Secretory Acid Sphingomyelinase (S-ASM): qHTS. Sphingomyelin phosphodiesterase (Homo sapiens), P17405. placental ASM, HMU-PC fluorogenic substrate, 60 min. Potency, µM (highest dose often 57.5 µM), hits mostly inhibitors. hit rate 0.006% among 340,000. AID 504937, 2011
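Fluorogenic HMU-PC substrate (9 uM final) is turned over by placental ASM in 60 min at 37 C after a 10 min compound preincubation. Reaction ended by alkaline stop (pH 10), with fluorescence read at 386/447 nm.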
VDR inh – Inhibitors of the vitamin D receptor (VDR): qHTS; VDR-SRC2-3 peptide fluorescence polarization, 2 h; Vitamin D3 receptor (Homo sapiens), P11473; hit rate 0.93% among 400,000; Potency, µM, actives largely listed as inhibitors
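Fluorescence polarization assay measuring small-molecule disruption of VDR binding to the coregulator peptide SRC2-3. Compounds were pin-transferred (23 nl) into the reagent mix and incubated 2 h at room temperature before reading.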
Tb PFK KinaseGlo – Tb PFK orthogonal confirmatory assay using ATP depletion (Kinase-Glo Plus) as an alternative measure of Tb PFK activity: Hit Validation; shares compounds with Tb PFK inh-1; Tb PFK enzyme, ATP depletion, Kinase-Glo Plus luminescence; Potency, µM (series often up to 57.5 µM); hit rate 47% among 1,100; calls by dose curve; also: nearly all actives have a fitted effect of over 60% in size
Tb PFK inh-2 – Inhibitors of T. brucei phosphofructokinase: Hit Validation. Potency, µM (doses to about 57.5 µM), actives largely listed as inhibitors. hit rate 41% among 1,100. shares compounds with Tb PFK inh-1. purified T. brucei PFK, ADP-Glo luminescence, 45 min; also: nearly all actives have a fitted effect of over 60% in size
Numbers stand for hits; 0 = inactive; ? = inconclusive; - = no result given; [ ] = remark or other dose. Unless noted, calls follow the shape of the dose curve; as a rule, active = well fitted curve in the direction sought with a large enough effect; inconclusive = small, poorly fitted or top-dose-only effect, or another doubt; inactive = no such curve, though single readings can be large; an effect the other way counts as inactive or inconclusive.

SMILES | PLK1 PBD block | Tb PFK inh-1 | Pin1 inh | TDP1 block | S-ASM inh | VDR inh | others
COc1ccc(C(=O)OCC(=O)NCc2ccco2)cc1OC | 0 | ? | ? | 39.8µM | 0 | 0 | Tb PFK KinaseGlo=?;Tb PFK inh-2=?
CC1(C)C(O)CC(=O)[C@]2(C)C1CC(=O)[C@]1(C)C2CC[C@@]2(C)C(c3ccoc3)OC(=O)C3O[C@@]321 (some centres undefined) | - | - | - | 0 | - | 0
CCNc1nc(NCC)n2c(SCC(=O)Nc3ccc(C)c(C)c3)nnc2n1 | 0 | 13µM | 0 | 0 | 0 | 0 | Tb PFK KinaseGlo=?;Tb PFK inh-2=?
O=C(c1csnn1)N1CCC2(CC1)CN(Cc1ccncc1)C2 | - | - | - | - | - | 0
COc1ccc(-n2sc3ccc(F)cc3c2=O)cc1 | 2.7µM | 6.7µM | 0 | 0 | 0 | ? | Tb PFK KinaseGlo=?;Tb PFK inh-2=?
CCOC(=O)[C@]12Cc3cc(C)ccc3[C@H]1N(C(C)C)C(=O)c1ccccc12 | 11µM | - | - | - | - | -
CC(=O)C(Sc1ncnc2c1nnn2-c1ccc(F)cc1)C(=O)N(C)C (centres undefined) | 24µM | 0 | 0 | 0 | 0 | 50µM
Cc1nn(Cc2ccc(Cl)c(Cl)c2)c(C)c1NC(=O)c1cc(CC(C)C)on1 | 0 | 30.1µM | 0 | 0 | 0 | 0 | Tb PFK KinaseGlo=10.7µM;Tb PFK inh-2=12µM
O=C(Nc1cc(C(F)(F)F)cc(C(F)(F)F)c1)c1cccn(Cc2ccccc2Cl)c1=O | - | - | 0 | 0 | - | 0
CC1(C)C(=O)Nc2ccccc2N1C(=O)COC(=O)Cc1ccc(Cl)c(Cl)c1 | 0 | 24µM | 0 | 0 | 0 | 0 | Tb PFK KinaseGlo=?;Tb PFK inh-2=?
O=C(Nc1ccc2ccccc2c1)c1nn(C23CC4CC(CC(C4)C2)C3)cc1Br | 0 | 0 | 0 | 0 | 0 | 0
CC1=NNC(=O)C1C(c1ccc(F)cc1)C(C#N)C#N (centres undefined) | 30µM | - | 0 | - | 0 | ?
Cc1o[nH]c(=O)c1C[C@H](N)C(=O)O | - | - | - | 0 | - | 0
COc1cc(Br)c(Br)cc1N | 0 | ? | 0 | 0 | 0 | 0 | Tb PFK KinaseGlo=21µM;Tb PFK inh-2=?
CCOC(=O)[C@]12Cc3cc(OC)ccc3[C@H]1N(Cc1ccccc1)C(=O)c1ccccc12 | 0 | - | 0 | - | 0 | 0
COc1ccccc1C(=O)Nc1ccc2c(c1)C(=O)NC2=O | 0 | 23.9µM | 0 | - | 0 | 0 | Tb PFK KinaseGlo=19µM;Tb PFK inh-2=?
CC(CS(=O)(=O)c1ccc2c(c1)NC(=O)CS2)C(=O)N1CCN(c2cccc(Cl)c2)CC1 (centres undefined) | 0 | 15.1µM | 0 | 0 | 0 | 0 | Tb PFK KinaseGlo=21.3µM;Tb PFK inh-2=12µM
CCOc1ccc(C(=O)OCC(=O)NCc2ccco2)cc1OCC | 0 | ? | 0 | - | 0 | 0 | Tb PFK KinaseGlo=?;Tb PFK inh-2=0
COc1cc2c(cc1OC)CN(C(=O)COc1ccccc1[N+](=O)[O-])CC2 | 0 | ? | 0 | 0 | 0 | 0 | Tb PFK KinaseGlo=0;Tb PFK inh-2=0
O=C(CSC1=NS(=O)(=O)c2ccccc2N1)c1ccccc1 | 0 | ? | 0 | 0[0.505 µM] | 0 | 0 | Tb PFK KinaseGlo=21.3µM;Tb PFK inh-2=?
Cc1ccc(S(=O)(=O)N2CCOCC2)cc1C(=O)OCC(=O)Nc1ccc2[nH]c(=O)[nH]c2c1 | 0 | ? | ? | 0 | 0 | 0 | Tb PFK KinaseGlo=?;Tb PFK inh-2=?
O=c1cc(-c2ccc(O)c(O)c2)oc2cc(O[C@@H]3O[C@H](CO)[C@@H](O)[C@H](O)[C@H]3O)cc(O)c12 | 0 | ? | ? | 0 | 0 | 0 | Tb PFK KinaseGlo=?;Tb PFK inh-2=?
CCN1CCN(Cc2cc(Br)cc(OC)c2O)CC1 | 0 | 0 | 0 | 0 | 0 | 0
COc1cccc(N2CCN(Cc3cccc(Cl)c3)CC2)c1 | 0 | 0 | 0 | 0 | 0 | 0
N#CC(Cl)(Cl)Cl | - | - | - | 0 | - | -
SMILES | PLK1 PBD block | Tb PFK inh-1 | Pin1 inh | TDP1 block | S-ASM inh | VDR inh | others
Cc1ccc(-n2c(/C=C\c3ccc(F)cc3)nc3ccccc3c2=O)cc1Cl | - | - | 0 | 0 | - | 0
CSc1ccc(C(c2c(C)[nH][nH]c2=O)c2c(C)[nH][nH]c2=O)cc1 | ? | 15.1µM | 0 | 0 | 0 | 0 | Tb PFK KinaseGlo=?;Tb PFK inh-2=?
O=C1C=C(NCc2ccc(Cl)c(Cl)c2)CC1 | 0 | 4.78µM | 0 | 0 | 0 | 0 | Tb PFK KinaseGlo=4.78µM;Tb PFK inh-2=6.01µM
COCCn1c(C)cc(C(=O)COC(=O)c2cc3c(s2)CCC3)c1C | ? | ? | - | - | 0 | 0 | Tb PFK KinaseGlo=?;Tb PFK inh-2=0
CCOC(=O)[C@]12Cc3c(cc(OC)c(OC)c3OC)[C@H]1N(C)C(=O)c1cc(OC)ccc12 | 13µM | - | - | - | - | -
O=C(COC(=O)c1cccc(S(=O)(=O)N2CCc3ccccc3C2)c1)NCc1ccco1 | 0 | 10.7µM | 0 | 0 | 0 | 0 | Tb PFK KinaseGlo=0;Tb PFK inh-2=?
CCOC(=O)[C@]12Cc3cc(C)ccc3[C@H]1N(Cc1ccccc1)C(=O)c1ccccc12 | 0 | - | 0 | - | 0 | 0
COc1ccc(CCCc2nnc(SCC(=O)Nc3ccc(C)c(C)c3)o2)cc1 | 0 | 0 | ? | 0 | 0 | 0
O=C(COc1ccc([N+](=O)[O-])cc1)Nc1ccc(S(=O)(=O)N2CCOCC2)cc1 | 0 | ? | 0 | 0 | 0 | 0 | Tb PFK KinaseGlo=21µM;Tb PFK inh-2=27µM
CC1=C(O)C(=O)[C@@H]2O[C@@H]2C1=O | - | - | - | 0 | - | ?
CCOC(=O)[C@]12Cc3cc(C)ccc3[C@H]1N(Cc1ccccc1)C(=O)c1cc(F)c(F)cc12 | 11µM | - | - | - | - | -
O=C(Nc1ncc(Cc2cccc(Cl)c2)s1)C1CCCO1 (centres undefined) | 0 | ? | 0 | 0 | 0 | 0 | Tb PFK KinaseGlo=17µM;Tb PFK inh-2=?
O=C(Cc1ccc(Cl)cc1)Nc1ccc(S(=O)(=O)N2CCOCC2)cc1 | 0 | 21µM | 0 | - | 0 | 0 | Tb PFK KinaseGlo=9.5µM;Tb PFK inh-2=27µM
CCCOc1ccc(C(=O)NC(=S)N2C[C@H]3C[C@H](C2)c2cccc(=O)n2C3)cc1 | 27µM | 0 | 0 | - | 0 | 0

Screening results as filed in PubChem BioAssay.
